Screens as filed in PubChem.
GPR151 activ: activators of human GPR151. PathHunter beta-arrestin GPR151 cells, luminescence. activation, % at 11.2 µM. hit rate 1% among 650,000; in the data active means activation above about 4.9%;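 further: 0% = median of compound wells and 100% = cells with positive control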
FBW7 activator: human FBW7 E3 ligase activation, primary screen; Q969H0; AlphaScreen FBW7–phospho-cyclin E peptide binding, activator screen; normalized activity (activation), % at 26.1 µM; hit rate 0.13% among 650,000; AID 1259310; in the data active means normalized activity above about 1.9%;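 further: purified mutant Fbw7 with reduced substrate affinity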
Target sequence (Q969H0 whole entry, looked up): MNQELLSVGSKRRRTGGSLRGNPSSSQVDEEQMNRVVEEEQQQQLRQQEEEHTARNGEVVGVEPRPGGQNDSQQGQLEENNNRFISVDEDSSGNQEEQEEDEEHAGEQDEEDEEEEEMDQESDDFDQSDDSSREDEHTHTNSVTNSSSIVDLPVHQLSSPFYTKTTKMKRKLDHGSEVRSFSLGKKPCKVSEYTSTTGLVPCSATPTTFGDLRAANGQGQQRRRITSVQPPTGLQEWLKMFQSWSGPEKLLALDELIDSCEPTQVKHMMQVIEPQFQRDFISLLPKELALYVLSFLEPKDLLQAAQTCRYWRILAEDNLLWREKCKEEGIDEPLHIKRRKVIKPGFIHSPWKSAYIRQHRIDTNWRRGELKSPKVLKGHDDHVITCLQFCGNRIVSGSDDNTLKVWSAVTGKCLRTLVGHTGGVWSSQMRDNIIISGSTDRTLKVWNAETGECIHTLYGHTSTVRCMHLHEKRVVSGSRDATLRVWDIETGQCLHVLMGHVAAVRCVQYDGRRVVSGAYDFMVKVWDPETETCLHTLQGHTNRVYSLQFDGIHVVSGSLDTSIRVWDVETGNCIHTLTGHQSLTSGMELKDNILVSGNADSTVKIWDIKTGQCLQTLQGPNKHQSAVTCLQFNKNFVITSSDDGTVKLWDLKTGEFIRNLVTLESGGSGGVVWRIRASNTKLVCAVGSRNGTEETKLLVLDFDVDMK
MITF inh: blocks human microphthalmia-associated transcription factor. O75030. AlphaScreen MITF homodimerization, bead proximity signal. inhibition, % at 2.6 µM. hit rate 0.91% among 650,000. AID 1259374; in the data active means inhibition above about 50%;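 further: 0% = vehicle wells with protein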
TEAD-YAP block: TEAD-YAP interaction inhibition | AID 1259422 | HEK-TIYL cells, TEAD-Gal4/YAP UAS-luciferase luminescence | inhibition, % at 9.12 µM | hit rate 1.4% among 640,000; in the data active means inhibition above about 32%;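 further: 0% = median of test compound wells and 100% = reference inhibitor wells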
The depositor's hits bear a star. This is a sample that favours compounds with a hit; in the whole collection about 3.5% have one here.

SMILES | GPR151 activ | FBW7 activator | MITF inh | TEAD-YAP block
O=C(Nc1ccc(I)cc1)c1cccnc1 | 3 | 0 | -9 | -22
Fc1ccc(Cn2ccc3nc(N4CCOCC4)nc(N4CCOCC4)c32)cc1 | 4 | 0 | 11 | -6
Cc1cc(C(=O)COC(=O)c2cccs2)c(C)n1Cc1cccs1 | -1 | 0 | 14 | 53*
CC1CCC(C(C)C)C(OC(=O)CN2C(=O)C3C4c5ccccc5C(c5ccccc54)C3C2=O)C1 (stereo unspecified) | -1 | 0 | 0 | 19
Cc1oc(-c2ccc(Cl)cc2)nc1CN1CCCC(C(=O)NCc2cccnc2)C1 (stereo unspecified) | -1 | 1 | 12 | 46*
COc1ccc(COC(=O)NNC(=O)/C=C/c2ccccc2)cc1 | -2 | 1 | 25 | 14
CCOC(=O)c1c(C)[nH]c(C(=O)COC(=O)CCc2cc(OC)c(OC)c(OC)c2)c1C | 0 | 0 | -3 | 1
CC(CNCC1CCCO1)COc1cccc(Cl)c1 (stereo unspecified) | 1 | 0 | 16 | 1
c1ccc2c(-c3csc(NC4CCCC4)n3)c[nH]c2c1 | 0 | 5.4* | 1 | -9
Cc1cccc2cc3c(nc12)OCC(=O)N(Cc1ccccc1)C3 | 0 | 26* | 14 | 58*
CCCCS(=O)(=O)/C=C\C=C\S(=O)(=O)CCCC | 1 | 0 | 0 | 90*
O=C1NC(=S)NC(=O)C1=CN1CCCc2ccccc21 | 0 | 2.5* | 31 | 14
Cc1ccc2nc3c(cc(C(N)=O)c(=N)n3CCc3ccccc3)c(=O)n2c1 | -1 | 0 | 5 | 39*
CCOc1ccccc1C1C(C(=O)OC)=CN(Cc2ccc(Cl)cc2)C=C1C(=O)OC | 0 | 0 | -30 | -5
O=C(Cn1ccc2ccccc21)N1CCC(Cn2cnc3ccccc32)CC1 | 0 | 0 | -1 | -8
CNC(=O)c1cc(F)ccc1Nc1cc(Nc2cc(-c3cncnc3)nc(C)n2)ncc1C(F)(F)F | -1 | 0 | -5 | 55*
CCOC(=O)C1=C(C)NC(C)=C(C(=O)OCC)C1c1ccccc1F | -1 | 2.1* | 17 | 5
O=C(OC(c1ccccc1)c1nccc2ccccc12)c1ccc(F)cc1 (stereo unspecified) | 1 | 1 | -18 | 52*
Cc1ccc(C)c(NC(=S)N2CCN(C(=O)C3CCCO3)CC2)c1 (stereo unspecified) | -1 | 0 | 4 | 6
CCOc1ccc(C(=O)N2CCN(c3nc4cc(C)c(C)cc4s3)CC2)cc1 | 0 | 0 | 14 | -7
Cc1cnc(Nc2cccnc2)nc1NCc1ccccc1 | 4 | 0 | 3 | 33*
COC(=O)c1ccc2nc(Nc3nc4c(OC)cccc4s3)sc2c1 | -2 | 1 | 6 | 73*
CC(C)(C)c1ccc(OCCSc2nc3ccccc3n2CC(N)=O)cc1 | 0 | 0 | -2 | 48*
COc1ccc(C(=O)Nn2c(SCC(=O)NCc3ccccc3)nc3ccccc3c2=O)cc1 | 0 | 0 | -4 | 74*
c1ccc(-c2nc(NCCCN3CCOCC3)cc(-c3ccncc3)n2)cc1 | -2 | 0 | 5 | 10
SMILES | GPR151 activ | FBW7 activator | MITF inh | TEAD-YAP block
COc1cc(C(=O)NC2CCCCCCC2)cc(OC)c1OC | 1 | 0 | 14 | -2
COC(=O)C1=C(C)NC2=C(C(=O)c3ccccc32)C1c1cc(Cl)c(OC)c(OC)c1 (stereo unspecified) | -1 | 0 | 14 | 61*
CCOc1ccccc1CN1CCC(N2CCN(c3ccccc3)CC2)CC1 | -1 | 0 | 48 | 4
COc1cc(Nc2nccn3c(-c4ccc(F)c(Cl)c4)cnc23)cc(OC)c1OC | -1 | -1 | 22 | 53*
COc1ccc(S(=O)(=O)Nc2cccc3c(C)c(C)[nH]c23)cc1 | 2 | 0 | 10 | 44*
COc1ccc(S(=O)(=O)N2CCCCC2)cc1NC(=O)c1cc(C)nc2ccccc12 | 2 | 0 | 7 | 6
FC(F)(F)C1=Nc2cc(Cl)c(Cl)cc2N=C(c2cccs2)C1 | 0 | 0 | -6 | 37*
COc1ccc(Cl)cc1NCn1nnc2ccccc21 | 3 | 0 | 5 | 0
CSc1nc(Nc2ccnc(Nc3ccc(N4CCOCC4)cc3)c2)c(C(N)=O)s1 | 0 | -1 | 8 | 41*
Oc1cccc(C(Nc2nccs2)c2ccc3cccnc3c2O)c1 (stereo unspecified) | 0 | -1 | 69* | 73*
COc1ccc(COC(=O)C2=C(C)NC3=C(C(=O)CC(C)(C)C3)C2c2ccc(O)c(OC)c2)cc1 (stereo unspecified) | 0 | 0 | 10 | 4
CC(=O)c1cc2c(cc1NS(=O)(=O)c1ccc(C(C)(C)C)cc1)OCO2 | 0 | 0 | 4 | -4
O=C(CSc1nc2[nH]ncc2c(=O)n1-c1ccccc1)Nc1ccc(C(F)(F)F)cc1 | 0 | 0 | -14 | 25
Cc1ccc2nsnc2c1S(=O)(=O)O | 0 | 0 | 14 | 11
CC(C)(C)c1ccc(C(=O)Nc2cccc(F)c2)cc1 | -6 | 0 | 0 | 42*
O=C(Oc1ccc(OC(=O)c2ccccc2)cc1)c1ccccc1 | 0 | 0 | 0 | -4
O=[N+]([O-])c1cccc(CN2CCCCCC2)c1 | 0 | 0 | 4 | 1
CC(=O)Nc1nc(-c2ccc3c(c2)CCN3S(C)(=O)=O)c(C)s1 | 1 | 0 | 11 | 52*
CCOC(=O)C1=C(c2ccccc2)NC(SC)=C(C#N)C1c1cccnc1 (stereo unspecified) | 1 | 0 | 1 | 8
COc1ccc(S(=O)(=O)Oc2c(C=O)cccc2OC)cc1 | 0 | 0 | -7 | 46*
O=C(NCCc1ccccc1)C1C2C3CCC(C3)C12 (stereo unspecified) | -4 | 0 | -5 | 58*
Cc1cc(=O)oc2cc(OCc3ccc(C(=O)NNC(=O)c4ccccc4)cc3)ccc12 | -1 | 0 | 6 | 1
CCN(CC)C(=O)CN1CCC(O)(c2ccccn2)CC1 | -2 | 0 | 9 | 15
CCN(c1ccccc1)c1ncnc(N)c1[N+](=O)[O-] | 2 | 0 | -5 | 52*
CCc1ccc(CCC(=O)Nc2ncc(Cc3ccccc3F)s2)o1 | -1 | 0 | 11 | 15
SMILES | GPR151 activ | FBW7 activator | MITF inh | TEAD-YAP block
CCN(CC)S(=O)(=O)c1ccc2c(c1)c(=O)c(C(=O)N1CCc3ccccc31)cn2C | -1 | 0 | 8 | 7
CCN(CC)CCNc1nc2cc(OC)c(OC)cc2c2nc(-c3ccccc3)nn12 | 0 | 0 | 9 | 54*
COc1ccccc1N1CCN(c2ncc(C(=O)N3CCN(c4ccccn4)CC3)c3ccccc23)CC1 | -1 | 1 | 13 | 1
CC(C)(C)OC(=O)N/N=C/c1ccc(Br)cc1 | -1 | 0 | -3 | -63
CC12C=CC(CO)(O1)C1C(=O)N(c3cccc([N+](=O)[O-])c3)C(=O)C12 (stereo unspecified) | 0 | 0 | 2 | -6
Cc1cccc(-c2noc(-c3ccc(C(C)(C)C)cc3)n2)c1 | 0 | 0 | -1 | 49*
CCOc1ccc(CCNc2c(-c3ccccc3)c(=O)c2=O)cc1OCC | -2 | 1 | 12 | 9
